Experimental findings from PubChem BioAssay (EPA / NIEHS) are described below.

A short description of test [1]: CCTE_Shafer_MEA_acute_per_burst_spike_number_mean: CCTE's Neural Acute Assay for Average Number of Spikes Per Burst, Shafer Lab (AID 2284015).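 Also: hits are decreases in mean spikes per burst versus baseline.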 The gist of the method: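 We recorded spontaneous network firing of rat cortical neurons for 40 min before and 40 min during exposure to compound at 0.03-40 uM, at 37 C. Spikes were detected adaptively at 8x rms noise, and the change in average spikes per burst was fitted against DMSO.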

The nature of test [2]: CCTE_Shafer_MEA_acute_interburst_interval_mean: CCTE's Neural Acute Assay for Mean Interburst Interval, Shafer Lab (AID 2284016).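 Also: percent change of mean interburst interval versus each well's own pre-dose baseline; curves fitted for decrease in interburst interval relative to DMSO.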 In outline: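 MEA recording of spontaneous network bursting in primary rat cortical cultures; mean interburst interval was compared before and after a 40-min compound exposure (0.03-40 uM) and expressed as percent change, relative to DMSO.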
Test [3] is described as follows: CCTE_Shafer_MEA_acute_burst_percentage_mean: CCTE's Neural Acute Assay for Percentage of Spikes in a Burst, Shafer Lab (AID 2284017).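 As to AC50: curve fitted for loss of signal so potency reflects decreased burst percentage.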 In outline: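 Compounds were tested at 0.03-40 uM on primary rat cortical neuron networks grown over microelectrodes, with at least three wells per compound. Spontaneous firing was recorded for 40 min before and 40 min after dosing, and the change in burst percentage was computed per well.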

Test [4] is described as follows: CCTE_Shafer_MEA_acute_per_network_burst_spike_number_mean: CCTE's Neural Acute Assay for Average Number of Spikes in a Network Burst, Shafer Lab (AID 2284019). In outline: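 Rat cortical cultures, DIV 13/15; spike threshold 8x rms noise, 300-5000 Hz band-pass, 12.5 kHz sampling; wells need >/= 10 active electrodes. Compound 0.03-40 uM, 40 min, 37 C; % change vs own baseline, DMSO negative control.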

The nature of test [5]: CCTE_Shafer_MEA_acute_per_network_burst_spike_number_std: CCTE's Neural Acute Assay for Standard Deviation of Number of Spikes in a Network Burst, Shafer Lab (AID 2284020).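 Also: fitted for decrease in spike-number SD versus DMSO so actives lower it.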 The gist of the method: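 Rat cortical cultures, DIV 13/15, 37 C; 20-min stabilisation, 40-min baseline, compound 0.03-40 uM, 40-min re-record. Spikes detected at 8x rms noise (300-5000 Hz band-pass). Readout: % change from baseline in per-burst spike-number SD.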

Test [6] in a line: CCTE_Shafer_MEA_acute_network_burst_percentage: CCTE's Neural Acute Assay for Percentage of Network Bursts, Shafer Lab (AID 2284022).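 Also: curves fitted for loss so actives lower network burst percentage.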 The gist of the method:
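Network burst percentage (spikes in network bursts divided by total spikes) recorded at 37 C over 40 min baseline and 40 min after compound, 0.03-40 uM, in rat cortical cultures at DIV 13 or 15. Analysed as percent change from baseline versus DMSO.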

The nature of test [7]: CCTE_Shafer_MEA_acute_cross_correlation_area: CCTE's Neural Acute Assay for Area of Cross Correlation, Shafer Lab (AID 2284024).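 Also: area under pooled inter-electrode spike cross-correlation near zero lag as percent change from own baseline; curves fitted for loss of cross-correlation area so actives lower synchrony.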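 As to outcome: rat primary cortical neuron networks on 48-well MEA at DIV 13 or 15 with 40 min exposure.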 The gist of the method: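 Percent change in well-wide cross-correlation area (window around zero lag) between 40 min baseline and 40 min post-compound recordings, 37 C; rat cortical cultures on MEA at DIV 13 or 15, dosed 0.03-40 uM, wells needing >/= 10 active electrodes.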

Test [8] can be described thus: CCTE_Shafer_MEA_acute_cross_correlation_HWHM: CCTE's Neural Acute Assay for Cross Correlation at Half Width at Half Maximum, Shafer Lab (AID 2284026).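 Also: percent change per well from pre-dose baseline in spike cross-correlogram half width; hits are a decrease in cross-correlogram half width relative to DMSO.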 The gist of the method: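 Per-well percent change in cross-correlogram half width at half maximum, derived from 40-min recordings before and after compound (0.03-40 uM) at 37 C. Cultures were rat cortical neurons, DIV 13 or 15, with adaptive spike detection at 8x rms.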

A short description of test [9]: CCTE_Shafer_MEA_acute_synchrony_index: CCTE's Neural Acute Assay for Synchrony, Shafer Lab (AID 2284027).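 Also: network synchrony index of spontaneous spiking in primary rat cortical neurons on MEAs; fitted for loss of signal so actives lower synchrony relative to DMSO.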 In outline:
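Plates equilibrated 20 min at 37 C, baseline recorded 40 min, compound (0.03-40 uM) added, then 40 min more recorded. Cells: primary rat cortical neurons, DIV 13 or 15. Per-well synchrony index change analysed in negative direction against DMSO.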

Test [10] is described as follows: CCTE_Shafer_MEA_dev_firing_rate_mean: CCTE's Neural Network Formation Assay for Mean Firing Rate, Shafer Lab (AID 2284031).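 As to AC50: curve fitted for loss of firing so AC50 reflects decreased mean firing rate.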 The gist of the method: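 Steps: seed rat cortical cells (1.5 x 10^5/well) with laminin on PEI-coated MEA; dose day 0; record DIV 5/7/9/12, full media and compound exchange after DIV 5 and 9 recordings; compute well-mean firing rate AUC.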

Test [11] is described as follows: CCTE_Shafer_MEA_dev_per_burst_spike_percent: CCTE's Neural Network Formation Assay for Percent of Spikes in a Burst, Shafer Lab (AID 2284032).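 As to AC50: fitted as a decrease in burst spike percentage below DMSO baseline.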 In outline:
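Value is trapezoidal AUC over recordings on days 5, 7, 9 and 12 of the well-mean fraction of spikes falling in single-electrode bursts; rat cortical cultures exposed continuously from plating, treatment renewed DIV 5 and 9, fitted downward against DMSO.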

Test [12] in a line: CCTE_Deisenroth_AIME_384WELL_CTox_Inactive: Cytotoxicity Assessment (CTOX) in CCTE's 384-well Estrogen Receptor Transactivation Assay without AIME metabolic competence (metabolism negative), Deisenroth Lab (AID 2284039; active = hit-call score of the fitted dose curve at least 0.9, where 1 is the maximum;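 also: cell viability via live-cell protease substrate cleaved to fluorescent probe; cells exposed 24 h to medium preincubated 2 h with alginate-water beads without S9; loss of fluorescence signal means loss of viability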). In outline: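 Fluorescence from a live-cell protease substrate, read after 24 h in VM7Luc4E2 cells, indicated viability. Test medium came from a 2 h AIME step without hepatic S9 (alginate-water microspheres); concentrations spanned 0.002 - 200 uM, single technical replicate per run.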

A short description of test [13]: CCTE_Shafer_MEA_dev_active_electrodes_number: CCTE's Neural Network Formation Assay for Number of Active Electrodes, Shafer Lab (AID 2284040; active = hit-call score of the fitted dose curve at least 0.9, where 1 is the maximum;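 as to AC50: potency for loss of active electrodes versus DMSO so lower counts are hits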). The gist of the method:
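Counts electrodes per well firing at least 5 spikes/min, recorded on days 5, 7, 9 and 12 in rat cortical cultures dosed continuously from plating (treatment refreshed DIV 5, 9). Value is the area under the curve over recordings, fitted downward relative to DMSO.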

The nature of test [14]: CCTE_Shafer_MEA_dev_burst_rate: CCTE's Neural Network Formation Assay for Burst Rate, Shafer Lab (AID 2284042).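 As to AC50: potency for loss of burst rate below DMSO control.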 The gist of the method:
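Developmental network assay measuring how 12-day exposure of rat cortical neuron cultures alters bursting on extracellular MEA recordings. Values are AUC of well-mean burst rate across four recording days, relative to DMSO vehicle.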

Test [15] in a line: CCTE_Shafer_MEA_dev_bursting_electrodes_number: CCTE's Neural Network Formation Assay for Number of Bursting Electrodes, Shafer Lab (AID 2284043; active = hit-call score of the fitted dose curve at least 0.9, where 1 is the maximum;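 as to AC50: potency is for loss of bursting electrodes relative to DMSO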). The gist of the method: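 Rat cortical primary neurons, 48-well MEA, 16 electrodes/well; dosing DIV 0–12, re-dosed with full media change DIV 5, 9. Recordings DIV 5/7/9/12, AxIS adaptive spike detector; bursting electrode = ≥1 burst/2 min. AUC across days; loss of signal vs DMSO.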

The nature of test [16]: CCTE_Shafer_MEA_dev_per_burst_interspike_interval: CCTE's Neural Network Formation Assay for Burst Interspike Interval, Shafer Lab (AID 2284044).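 As to AC50: potency for a decrease of within-burst interspike interval below DMSO level.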 In outline:
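Mean interspike interval within single-electrode bursts, averaged over bursting electrodes, from rat cortical cultures on MEA plates recorded on days 5, 7, 9 and 12. Continuous compound exposure from plating; trapezoidal AUC fitted downward relative to DMSO.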

A short description of test [17]: CCTE_Deisenroth_AIME_384WELL_CTox_Active: Cytotoxicity Assessment (CTOX) in CCTE's 384-well Estrogen Receptor Transactivation Assay with AIME metabolic competence (metabolism positive), Deisenroth Lab (AID 2284037; active = hit-call score of the fitted dose curve at least 0.9, where 1 is the maximum;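 also: chemicals first conditioned 2 h by alginate-bound induced rat liver S9 before cells; activity means signal loss indicating cell death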). The gist of the method: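 Chemicals pre-incubated 2 hours with alginate-immobilised phenobarbital/beta-naphthoflavone-induced male Sprague Dawley rat liver S9, then conditioned medium applied 24 hour to VM7Luc4E2 cells. Viability by fluorogenic protease substrate; 10-point series 0.002 - 200 uM.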

Values joined by “and” are separate entries in the source; they are usually repeats but may differ in a detail not shown here. Equal values may be shown once. Records with an inconclusive call do not appear. Some compounds were tested as several samples or in several runs, with calls that do not always agree. Active and inactive are the calls of the source. The calls were made as follows, unless noted: active = hit-call score of the fitted dose curve at least 0.9, where 1 is the maximum; inactive = score below 0.9.

A word on the AC50: it is the concentration at which the activity in the assay is half-maximal.

Consider `CCOP(=S)(OCC)SCCSCC`, for which the compound was called inactive in test [1], in test [2], in test [3], in test [4], in test [5] and in [6]. In addition, the call in test [7], in test [9], in [10], in test [11], in test [12] and in test [13] was inactive. Moreover, the outcome in test [14], in test [15] and in [16] was inactive. For the same compound, in test [8], the AC50 was 8.93 µM (active).

Regarding `CCOP(=S)(OCC)Oc1ccc2c(C)c(Cl)c(=O)oc2c1`, the AC50 in test [1] is 3.98 µM (active); in [2], 4.19 µM (active); in test [3], 3.9 µM (active); in [4], 1.99 µM (active); in test [5], 4.38 µM (active); in [6] it was 27.2 µM (active). The concentration at half-maximal activity (AC50) in test [8] was 2.38 µM (active); in test [9], 6.95 µM (active); in [10], 29.6 µM (active); in [11] it was 50 µM (active); in [13] it was 65.8 µM (active); in test [15], 50 µM (active). Also, the call in [7], in test [17], in test [12], in [14] and in test [16] was inactive.

For the compound `COP(=O)(OC)C(O)C(Cl)(Cl)Cl` (configuration not stated), the AC50 in [1] was 2.15 µM (active); in test [4], 15 µM (active); in [8] it was 15 µM (active); in [11] it was 50 µM (active); in test [13], 11.6 µM (active); in test [15], 36.9 µM (active) and 15 µM (active). Besides, the AC50 in [16] is 90.8 µM (active). The call in test [2], in test [3], in test [5], in [6], in [7] and in test [9] was inactive. For the same compound, the result in [10], in [11], in [14] and in test [16] was inactive.

As to `CCOP(=S)(Oc1cnc(C(C)(C)C)nc1)OC(C)C` (configuration not stated), the AC50 in [1] was 29.4 µM (active); in [3] it was 35.6 µM (active); in [4] it was 20 µM (active); in test [5], 28 µM (active); in test [6], 24.6 µM (active); in test [8] it was 26.9 µM (active). Also, the AC50 in test [9] is 31 µM (active); in test [10] it was 12.2 µM (active); in test [11], 89.1 µM (active) and 12.9 µM (active); in test [13], 93.2 µM (active) and 14.9 µM (active); in test [14], 14.3 µM (active); in test [15], 91.8 µM (active) and 12 µM (active). For the same compound, the AC50 in test [16] was 12 µM (active). Also, the call in test [2], in test [7], in test [10], in test [14] and in [16] was inactive.

Take `Cc1ccn2nc(S(=O)(=O)Nc3c(F)cccc3F)nc2n1`: the compound was called inactive in test [1], in test [2], in test [3], in [4], in test [5] and in test [6]. Moreover, the compound was called inactive in [7], in test [8] and in test [9].

Take `CSC1=N[C@@](C)(c2ccccc2)C(=O)N1Nc1ccccc1`: the AC50 in test [1] is 27.1 µM (active); in [3] it was 20 µM (active) and 24.4 µM (active); in [5], 30.8 µM (active); in test [6] it was 22.1 µM (active); in test [8], 29.8 µM (active) and 18.1 µM (active); in test [9] it was 20 µM (active) and 22.8 µM (active). Further, the outcome in test [1], in test [2], in test [4], in test [5], in test [6] and in test [7] was inactive. Also, the result in test [10], in test [11], in test [13], in [14], in [15] and in test [16] was inactive.

As to `C=C(C)[C@H]1Cc2c(ccc3c2O[C@@H]2COc4cc(OC)c(OC)cc4[C@@H]2C3=O)O1`, the outcome in test [1], in test [2], in [3], in test [4], in [5] and in [6] was inactive. The compound was called inactive in [7]. In addition, the AC50 is 30.7 µM (active) in [8]; 20 µM (active) in test [9]; 19.6 nM (active) and 16.2 nM (active) in test [10]; 24.4 nM (active) and 20.6 nM (active) in [11]; 25.2 nM (active) and 14.1 nM (active) in [13]; 17.3 nM (active) and 6.73 nM (active) in test [14]. For the same compound, the AC50 was 22.8 nM (active) and 12.4 nM (active) in test [15]; 36.4 nM (active) and 32.6 nM (active) in [16].

Regarding `CCc1cccc(C)c1N(C(=O)CCl)C(C)COC` (configuration not stated), the call in test [1], in test [2], in test [4] and in [7] was inactive. For the same compound, the AC50 in test [3] was 10.9 µM (active); in [5], 10.8 µM (active); in test [6], 21.9 µM (active); in test [8], 26.9 µM (active); in test [9], 8.13 µM (active).

Consider `CCCOCC(=Nc1ccc(Cl)cc1C(F)(F)F)n1ccnc1`, for which the AC50 in test [1] is 2.02 µM (active); in test [3] it was 2.71 µM (active); in test [4], 0.943 µM (active); in test [5], 4.42 µM (active); in [7], 440 nM (active); in [8], 1.6 µM (active). Moreover, the AC50 in test [9] was 2.69 µM (active). Besides, the outcome in test [2] and in test [6] was inactive.

Consider `CCc1cnc(C2=NC(C)(C(C)C)C(=O)N2)c(C(=O)O)c1` (configuration not stated), for which the compound was classed as inactive in test [1], in [2], in test [3], in test [4], in test [5] and in test [6]. Further, the result in [7], in [8] and in [9] was inactive.
